# According to PubChem BioAssay (NCI):
# This is part of a sample that, as a whole, favours compounds with a hit. Of some 79,000 tested, about 15% had one in any assay. A number with no mark means an inactive call. The source made the active and inactive calls. Rule as the data show it: active = growth inhibition above about 70%; inactive = the rest.
# Columns and labels:
# [1] = NCI Yeast Anticancer Drug Screen. Data for the rad50 strain (AID 155);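 also: 0% = growth of vehicle-only cultures of the same strain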; settings: S. cerevisiae rad50 strain growth inhibition; at 50.0 µM; active compounds read high
# Method in brief: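 Genetically altered yeast (DNA repair pathway); compound treatment; growth inhibition vs vehicle ctrl.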
# [2] = NCI Yeast Anticancer Drug Screen. Data for the mec2-1 strain (AID 157); settings: S. cerevisiae mec2-1 strain, at 50.0 µM, active compounds read high
# Method in brief: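 Cells of the genetically defined mec2-1 yeast strain are incubated with test compound. Inhibition of growth is calculated against vehicle-treated controls.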
# [3] = NCI Yeast Anticancer Drug Screen. Data for the sgs1 mgt1 strain (AID 161);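 also: 0% = growth of cultures given vehicle only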; settings: S. cerevisiae sgs1 mgt1 strain, at 50.0 µM, active compounds read high
# Method in brief: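 Mutant yeast exposed to compound; growth scored against vehicle-only wells.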
# [4] = NCI Yeast Anticancer Drug Screen. Data for the cln2 rad14 strain (AID 165);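 also: 0% = growth equal to vehicle treated cultures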; settings: S. cerevisiae cln2 rad14 strain, at 50.0 µM, active compounds read high
# Method in brief: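 The screen exposed genetically defined yeast (cln2 rad14) to test compounds and scored growth inhibition relative to vehicle-treated controls.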
# [5] = NCI Yeast Anticancer Drug Screen. Data for the bub3 strain (AID 167); settings: S. cerevisiae bub3 mutant strain, at 50.0 µM, active compounds read high
# Method in brief: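 Yeast carrying a defined mutation is treated with each compound, and growth is compared with that of vehicle-exposed cells to give inhibition.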
# [6] = NCI Yeast Anticancer Drug Screen. Data for the mlh1 rad18 strain (AID 175); settings: S. cerevisiae mlh1 rad18 strain growth inhibition; at 50.0 µM; active compounds read high
# Method in brief: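 Compound-treated yeast growth, normalised to vehicle controls. Strain bears defined DNA repair mutations.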
Structure (SMILES),growth inhibition [1],growth inhibition [2],growth inhibition [3],growth inhibition [4],growth inhibition [5],growth inhibition [6]
CC(C)C(O)C(=O)C(O)C(C)C (stereo unspecified),-13.4%,-8.2%,4.5%,15.7%,3.4%,-10.9%
C/C(C#N)=C1/Nc2ccccc2NC1=O,0.55%,9.25%,-24.6%,-10.4%,15.1%,4.55%
CC(Nc1ccc([N+](=O)[O-])cc1)S(=O)(=O)O (stereo unspecified),7.4%,-0.2%,13.4%,16.6%,12.4%,18.4%
CC1=C(c2cc(C(=O)Nc3cc(C)ccc3C)nc(N)n2)Sc2ccccc2N1,5.25%,-10.8%,-25.8%,-18.1%,-13.1%,-10.8%
CC1(C)OP2(O)(OC(C)(C)c3ccccc32)c2ccccc21,31.1%,5.6%,12.3%,1.8%,6.85%,24.1%
OC(C1=NNC(C(O)c2ccccc2)=NN1)c1ccccc1 (stereo unspecified),-29%,4.7%,22%,-20.4%,-2.45%,5.8%
N#C/C(=C\N1CC(=O)NC1=S)c1nc2ccccc2s1,4.75%,8.45%,-6.05%,23.3%,24.9%,19.2%
O=[N+]([O-])c1ccc(O)c(N=Cc2ccc(C=Nc3cc([N+](=O)[O-])ccc3O)cc2)c1,-24.9%,-19.8%,-13.8%,1.2%,-5.1%,-17.6%
O=C1c2ccccc2C(=O)N1CC(O)COCc1ccccc1 (stereo unspecified),-17.8%,-25.8%,-31.7%,-15.9%,25.6%,-6.55%
CO[Si](C)(OC)c1ccccc1,-0.6%,-23.8%,-32.1%,13.2%,-25.8%,2.75%
O=C1CSC(c2cccc(C(F)(F)F)c2)N1c1nncs1 (stereo unspecified),10.5%,2.15%,19.6%,7.95%,16.6%,15.1%
COC(=O)/C=C(/C(=O)OC)c1c(C)c(C)c2c(C)cc(C)cc(C)c1-2,20.7%,14.4%,3.8%,17.4%,34.9%,22.2%
CC1OC(OC2C(O)C(OCCc3ccc(O)c(O)c3)OC(CO)C2OC(=O)/C=C/c2ccc(O)c(O)c2)C(O)C(O)C1O (stereo unspecified),4.75%,-9.8%,-3%,8.25%,-2.7%,20.8%
Cc1ccc(C)c2c1C1CCCCC3(OCCCO3)C21O (stereo unspecified),-4.2%,-6.3%,-44.2%,-6.9%,-24.2%,-0.85%
CC(=O)Nc1cnc2ccccc2c1,9.65%,-0.4%,7.1%,-2.8%,4.6%,-15.7%
CCC(=O)c1ccc(F)cc1,10.2%,-20.9%,4.5%,20.3%,-5.3%,20.4%
COC(=O)C1OC(n2ccc(=O)[nH]c2=O)C(OC(C)=O)C(OC(C)=O)C1OC(C)=O (stereo unspecified),2.2%,-3.4%,-1.3%,-9.55%,1.45%,6.6%
COc1ccc(-c2cc(-c3ccco3)c(C#N)c(=S)n2C2OC(COC(C)=O)C(OC(C)=O)C(OC(C)=O)C2OC(C)=O)cc1 (stereo unspecified),19.6%,-4.25%,12.7%,-2.75%,4.25%,34.2%

Structure (SMILES),growth inhibition [1],growth inhibition [2],growth inhibition [3],growth inhibition [4],growth inhibition [5],growth inhibition [6]
CC12C3CC4C5CC(C(C53)[C@@H]1NCc1ccccc1)C42 (stereo partly specified),44.8%,6.8%,19.2%,35.4%,32.9%,21.9%
CCNCc1cc(Nc2cc(C)nc(/N=C(\N)Nc3ccc(Cl)c(Cl)c3)n2)ccc1OC,98.8% (active),99% (active),99.3% (active),97.5% (active),98.2% (active),98.4% (active)
COC(=O)c1c(O)c2c(c3c1OC(C)(C)CC3)OC(C)(C)CC2,-13.3%,0.1%,-17.1%,-2.55%,8.05%,11.4%
CC(=O)NC(Cc1ccccc1)/C(C)=N\O (stereo unspecified),-3.15%,-2.05%,-2.65%,-15.2%,5.25%,4.8%
FC(F)(F)C1=NCCN1,-0.5%,-11.1%,-2.85%,11.4%,-2.45%,-10.3%
Nc1nc(N)nc(-c2ccccc2N)n1,2.2%,-7.5%,-14.2%,-45%,-22.8%,5.6%
CCCCCCCCCCCCC1CC(=O)OC1=O (stereo unspecified),3.65%,-15.4%,13%,18.1%,32.5%,-8.85%
BrCCCCCCCCCBr,9.75%,-3.35%,1.05%,12.9%,-16.6%,29.1%
CCCC(CCC(C)=O)[N+](=O)[O-] (stereo unspecified),-9.05%,-3.15%,-8.85%,-14.2%,1%,12%
CCCC(SCCO)C(CC)CSCCO (stereo unspecified),-16.8%,-9.55%,2.65%,-14.5%,13.1%,5.7%
CS(=O)(=O)OCCCSCCSCCCOS(C)(=O)=O,-4%,-0.05%,3.1%,-4.8%,-11.2%,-10.1%
O=[N+]([O-])c1ccc(N=Nc2ccc(O)c3c(O)cc(S(=O)(=O)O)cc23)cc1S(=O)(=O)O,30.6%,9%,6.85%,-24.8%,-11.4%,50.1%
CCOC(=O)C1(F)S(=O)(=O)OCCOS1(=O)=O,-12.9%,-9.95%,-11.4%,-18.4%,6.3%,-9.8%
Cc1ccnc(=O)[nH]1,-2.45%,-0.2%,11.8%,8.45%,1.75%,29.9%
CC(=O)OC1C(C2COCO2)OCOC1C1COCO1 (stereo unspecified),-3.3%,-7.15%,3.5%,-16.6%,-6.65%,-18%
CC(C)(C)c1cc(CCCCCCCC2(CCCCCCCc3cc(C(C)(C)C)cc(C(C)(C)C)c3)OC(COCCOCCCCCC#N)C(COCCOCCCCCC#N)O2)cc(C(C)(C)C)c1 (stereo unspecified),24.6%,-6.5%,-1.5%,-18%,0%,9.6%
COc1ccc([N+](=O)[O-])c2c(NCCC[N+](C)(C)[O-])c3ccccc3nc12,24.9%,-13.3%,3.05%,-46.8%,-19.2%,19.7%
CC(=O)Nc1ccc([N+](=O)[O-])cc1[N+](=O)[O-],3.35%,-10.9%,-4.05%,-37.9%,-15.6%,3.95%
